# Results from the supplement of paper PMC11732987, “Enantioselective OTUD7B fragment discovery through chemoproteomics screening and high-throughput optimisation” (Communications Chemistry, 2025).
# Values without a mark were called inactive.
# Experiments:
# Assay in all cases: log2 ratio of Biotin-Ahx-Ub-VS probe labelling (fragment/DMSO); higher = less target engagement (more negative = stronger competition), active = hit call of the paper (q ≤ 0.05, log2 ratio ≤ -1)
# Conditions in all cases: compound concentration: 200 uM; treatment time: 3 h
# [1] = biological target: T1, USP19 (UniProt O94966)
# T1 sequence (whole entry): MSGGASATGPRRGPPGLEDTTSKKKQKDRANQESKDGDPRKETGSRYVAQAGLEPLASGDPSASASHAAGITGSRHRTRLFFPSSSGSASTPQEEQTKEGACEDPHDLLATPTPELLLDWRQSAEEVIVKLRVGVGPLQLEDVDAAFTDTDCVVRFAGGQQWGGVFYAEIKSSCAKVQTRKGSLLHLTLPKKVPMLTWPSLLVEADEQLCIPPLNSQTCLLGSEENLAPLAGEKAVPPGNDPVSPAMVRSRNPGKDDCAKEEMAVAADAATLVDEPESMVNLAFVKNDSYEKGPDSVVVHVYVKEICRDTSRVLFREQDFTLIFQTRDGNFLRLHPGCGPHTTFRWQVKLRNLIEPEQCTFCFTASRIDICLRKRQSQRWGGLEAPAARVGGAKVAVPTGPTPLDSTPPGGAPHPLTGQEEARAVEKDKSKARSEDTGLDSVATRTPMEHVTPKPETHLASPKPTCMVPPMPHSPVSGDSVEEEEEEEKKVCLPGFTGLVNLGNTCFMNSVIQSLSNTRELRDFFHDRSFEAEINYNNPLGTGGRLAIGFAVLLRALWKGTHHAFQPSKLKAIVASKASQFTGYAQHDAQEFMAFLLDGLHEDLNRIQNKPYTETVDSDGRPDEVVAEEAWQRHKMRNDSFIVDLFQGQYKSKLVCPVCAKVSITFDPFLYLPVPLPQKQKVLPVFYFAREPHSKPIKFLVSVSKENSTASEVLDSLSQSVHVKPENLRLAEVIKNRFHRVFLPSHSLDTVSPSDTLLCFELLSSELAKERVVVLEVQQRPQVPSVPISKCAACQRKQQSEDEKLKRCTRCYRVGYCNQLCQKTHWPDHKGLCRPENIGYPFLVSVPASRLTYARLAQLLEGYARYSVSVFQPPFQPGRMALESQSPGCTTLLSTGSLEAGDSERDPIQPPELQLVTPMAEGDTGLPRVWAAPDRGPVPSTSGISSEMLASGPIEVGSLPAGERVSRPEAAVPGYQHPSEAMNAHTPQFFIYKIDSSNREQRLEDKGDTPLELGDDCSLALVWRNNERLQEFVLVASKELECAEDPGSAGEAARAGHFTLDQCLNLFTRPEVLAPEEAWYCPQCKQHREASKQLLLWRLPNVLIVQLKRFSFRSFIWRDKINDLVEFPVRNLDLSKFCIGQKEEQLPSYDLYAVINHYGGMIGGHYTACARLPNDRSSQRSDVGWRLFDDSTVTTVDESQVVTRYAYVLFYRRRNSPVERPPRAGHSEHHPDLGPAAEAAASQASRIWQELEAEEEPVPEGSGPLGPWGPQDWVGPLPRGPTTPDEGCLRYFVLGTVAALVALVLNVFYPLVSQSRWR
# Outline: (§1)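 Labelled DUBs from HEK293T lysate were NeutrAvidin-enriched, digested with LysC and trypsin, and run by diaPASEF LC-MS/MS. Before that, each 495 µg sample in Tris/CHAPS/IGEPAL buffer with protease inhibitors was treated in triplicate with fragment at 200 µM or vehicle for 3 h, then with Biotin-Ahx-Ub-VS at 0.5 µM final for 1 h. Values are average log2 ratios of fragment over vehicle by unpaired t-test, based on global-median-normalised Spectronaut label-free quantities from proteins with ≥2 unique peptides.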
# [2] = biological target: USP24 (UniProt Q9UPU5)
# Outline: as §1
# [3] = biological target: T2, USP25 (UniProt Q9UHP3)
# T2 sequence (whole entry): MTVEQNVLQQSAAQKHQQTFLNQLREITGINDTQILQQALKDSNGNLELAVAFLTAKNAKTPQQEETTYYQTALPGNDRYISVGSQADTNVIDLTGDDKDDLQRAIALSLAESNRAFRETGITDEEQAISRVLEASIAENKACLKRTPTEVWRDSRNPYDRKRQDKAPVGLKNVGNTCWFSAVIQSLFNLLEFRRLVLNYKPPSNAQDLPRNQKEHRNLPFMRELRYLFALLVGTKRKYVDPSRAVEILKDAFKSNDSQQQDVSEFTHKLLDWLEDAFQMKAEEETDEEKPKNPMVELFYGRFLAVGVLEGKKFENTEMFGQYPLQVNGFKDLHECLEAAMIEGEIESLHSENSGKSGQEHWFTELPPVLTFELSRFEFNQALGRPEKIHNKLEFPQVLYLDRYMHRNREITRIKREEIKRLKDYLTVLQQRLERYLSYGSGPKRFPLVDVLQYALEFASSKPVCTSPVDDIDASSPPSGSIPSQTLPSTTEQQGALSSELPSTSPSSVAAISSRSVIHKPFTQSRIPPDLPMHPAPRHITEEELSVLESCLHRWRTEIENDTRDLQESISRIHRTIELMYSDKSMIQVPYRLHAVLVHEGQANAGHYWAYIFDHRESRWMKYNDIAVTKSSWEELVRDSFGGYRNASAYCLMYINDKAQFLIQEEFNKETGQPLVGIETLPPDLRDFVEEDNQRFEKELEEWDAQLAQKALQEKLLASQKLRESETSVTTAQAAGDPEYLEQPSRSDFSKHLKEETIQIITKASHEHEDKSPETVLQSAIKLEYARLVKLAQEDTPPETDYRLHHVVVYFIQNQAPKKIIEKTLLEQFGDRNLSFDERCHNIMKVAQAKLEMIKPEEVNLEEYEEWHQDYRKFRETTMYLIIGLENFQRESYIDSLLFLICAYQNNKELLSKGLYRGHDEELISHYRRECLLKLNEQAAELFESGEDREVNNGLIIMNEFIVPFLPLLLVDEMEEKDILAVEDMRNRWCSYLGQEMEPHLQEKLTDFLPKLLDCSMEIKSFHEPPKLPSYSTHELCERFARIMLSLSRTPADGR
# Outline: as §1
# [4] = biological target: T3, USP28 (UniProt Q96RU2)
# T3 sequence (whole entry): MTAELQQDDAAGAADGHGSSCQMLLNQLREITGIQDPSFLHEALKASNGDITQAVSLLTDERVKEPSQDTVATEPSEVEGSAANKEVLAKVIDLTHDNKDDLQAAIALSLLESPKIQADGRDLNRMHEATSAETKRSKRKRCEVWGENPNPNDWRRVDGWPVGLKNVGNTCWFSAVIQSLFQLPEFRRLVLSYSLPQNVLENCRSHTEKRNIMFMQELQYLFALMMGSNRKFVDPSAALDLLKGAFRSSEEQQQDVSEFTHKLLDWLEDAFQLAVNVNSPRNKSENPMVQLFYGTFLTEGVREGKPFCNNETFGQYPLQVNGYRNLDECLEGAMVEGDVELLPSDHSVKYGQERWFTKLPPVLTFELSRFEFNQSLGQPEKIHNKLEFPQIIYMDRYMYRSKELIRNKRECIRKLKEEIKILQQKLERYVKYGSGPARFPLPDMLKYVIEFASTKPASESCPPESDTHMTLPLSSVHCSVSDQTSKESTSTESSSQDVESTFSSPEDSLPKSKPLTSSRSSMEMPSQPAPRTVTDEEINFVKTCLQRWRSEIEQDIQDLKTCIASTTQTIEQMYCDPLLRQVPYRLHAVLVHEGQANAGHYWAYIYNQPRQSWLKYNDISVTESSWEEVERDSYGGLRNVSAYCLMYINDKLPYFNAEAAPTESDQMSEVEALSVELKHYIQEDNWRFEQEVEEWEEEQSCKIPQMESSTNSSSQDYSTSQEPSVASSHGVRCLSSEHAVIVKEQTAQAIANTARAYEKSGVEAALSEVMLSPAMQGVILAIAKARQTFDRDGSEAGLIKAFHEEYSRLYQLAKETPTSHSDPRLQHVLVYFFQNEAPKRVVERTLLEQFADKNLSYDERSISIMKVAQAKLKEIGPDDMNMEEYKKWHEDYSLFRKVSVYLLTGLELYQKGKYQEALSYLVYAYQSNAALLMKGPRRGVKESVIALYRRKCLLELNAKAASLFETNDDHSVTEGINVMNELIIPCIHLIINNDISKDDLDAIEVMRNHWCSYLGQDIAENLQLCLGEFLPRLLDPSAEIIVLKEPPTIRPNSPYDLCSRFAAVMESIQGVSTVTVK
# Outline: as §1
# USP24, sequence (Q9UPU5 whole entry): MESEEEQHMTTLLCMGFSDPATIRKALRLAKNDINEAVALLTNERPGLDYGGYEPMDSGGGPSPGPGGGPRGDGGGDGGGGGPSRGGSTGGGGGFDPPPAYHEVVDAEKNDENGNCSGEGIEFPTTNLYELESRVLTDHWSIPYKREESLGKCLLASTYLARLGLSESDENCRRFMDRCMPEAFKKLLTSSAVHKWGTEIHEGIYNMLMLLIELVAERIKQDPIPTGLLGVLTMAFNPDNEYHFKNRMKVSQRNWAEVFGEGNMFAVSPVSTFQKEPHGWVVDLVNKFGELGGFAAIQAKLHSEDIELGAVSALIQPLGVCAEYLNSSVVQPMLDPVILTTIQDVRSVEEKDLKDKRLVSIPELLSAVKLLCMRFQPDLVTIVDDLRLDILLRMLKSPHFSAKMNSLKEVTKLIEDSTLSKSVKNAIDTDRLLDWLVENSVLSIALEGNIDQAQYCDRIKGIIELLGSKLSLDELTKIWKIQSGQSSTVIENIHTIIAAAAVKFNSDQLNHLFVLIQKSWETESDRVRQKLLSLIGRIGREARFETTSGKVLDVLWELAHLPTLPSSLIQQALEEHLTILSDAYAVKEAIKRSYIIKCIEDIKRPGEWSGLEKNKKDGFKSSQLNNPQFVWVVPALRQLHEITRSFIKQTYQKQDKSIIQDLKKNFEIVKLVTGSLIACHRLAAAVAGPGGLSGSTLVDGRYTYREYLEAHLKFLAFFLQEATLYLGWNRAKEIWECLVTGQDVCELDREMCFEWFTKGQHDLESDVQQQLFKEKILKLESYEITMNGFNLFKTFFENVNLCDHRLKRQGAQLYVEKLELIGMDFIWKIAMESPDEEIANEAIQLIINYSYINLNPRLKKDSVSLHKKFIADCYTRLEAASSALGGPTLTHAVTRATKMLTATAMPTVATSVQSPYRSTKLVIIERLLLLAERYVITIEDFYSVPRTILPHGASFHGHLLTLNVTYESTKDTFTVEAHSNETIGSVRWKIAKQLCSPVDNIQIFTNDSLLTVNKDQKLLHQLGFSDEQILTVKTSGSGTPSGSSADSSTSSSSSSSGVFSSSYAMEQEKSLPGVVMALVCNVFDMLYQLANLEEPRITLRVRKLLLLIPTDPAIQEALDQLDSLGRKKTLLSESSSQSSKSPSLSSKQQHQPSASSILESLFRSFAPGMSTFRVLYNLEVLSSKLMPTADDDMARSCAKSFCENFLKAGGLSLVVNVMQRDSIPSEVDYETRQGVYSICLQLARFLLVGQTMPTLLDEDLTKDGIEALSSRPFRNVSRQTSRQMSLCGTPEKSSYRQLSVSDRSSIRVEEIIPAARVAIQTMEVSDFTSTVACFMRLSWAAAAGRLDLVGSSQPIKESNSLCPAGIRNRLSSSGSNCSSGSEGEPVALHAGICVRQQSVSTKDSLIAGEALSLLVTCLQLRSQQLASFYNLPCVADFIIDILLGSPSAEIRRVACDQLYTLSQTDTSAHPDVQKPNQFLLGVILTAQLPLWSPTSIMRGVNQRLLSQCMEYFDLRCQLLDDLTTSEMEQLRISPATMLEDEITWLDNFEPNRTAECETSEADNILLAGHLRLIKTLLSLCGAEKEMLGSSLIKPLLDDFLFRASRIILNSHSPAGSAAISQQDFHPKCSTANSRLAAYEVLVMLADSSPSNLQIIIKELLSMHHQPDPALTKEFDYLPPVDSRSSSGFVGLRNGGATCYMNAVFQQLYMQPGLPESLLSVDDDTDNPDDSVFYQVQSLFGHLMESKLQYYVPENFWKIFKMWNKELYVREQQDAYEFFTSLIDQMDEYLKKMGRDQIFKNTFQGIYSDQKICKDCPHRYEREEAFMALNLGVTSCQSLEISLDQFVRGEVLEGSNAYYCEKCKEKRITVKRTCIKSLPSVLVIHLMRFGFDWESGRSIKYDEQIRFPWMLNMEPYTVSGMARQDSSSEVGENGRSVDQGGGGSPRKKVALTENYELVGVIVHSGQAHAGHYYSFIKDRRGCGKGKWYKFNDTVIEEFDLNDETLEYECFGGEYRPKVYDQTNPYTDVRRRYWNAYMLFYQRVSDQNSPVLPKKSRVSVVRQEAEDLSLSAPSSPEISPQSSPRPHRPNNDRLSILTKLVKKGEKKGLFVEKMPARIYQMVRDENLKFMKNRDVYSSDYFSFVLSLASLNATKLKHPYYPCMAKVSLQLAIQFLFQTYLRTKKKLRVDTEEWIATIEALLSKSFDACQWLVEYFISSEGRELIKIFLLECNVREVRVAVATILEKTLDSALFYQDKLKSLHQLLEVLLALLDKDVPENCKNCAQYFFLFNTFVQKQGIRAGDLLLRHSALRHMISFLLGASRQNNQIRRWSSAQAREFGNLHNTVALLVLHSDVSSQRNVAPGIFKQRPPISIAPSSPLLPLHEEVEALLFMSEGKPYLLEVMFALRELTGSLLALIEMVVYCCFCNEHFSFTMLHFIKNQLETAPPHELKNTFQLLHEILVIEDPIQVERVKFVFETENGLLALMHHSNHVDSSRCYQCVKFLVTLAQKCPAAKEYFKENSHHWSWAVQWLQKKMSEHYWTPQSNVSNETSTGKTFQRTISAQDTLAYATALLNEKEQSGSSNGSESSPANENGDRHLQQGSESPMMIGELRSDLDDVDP
smiles,measurement,setting,value
Cc1cc(NC(=O)CCl)n(-c2ccccc2)n1,log2 ratio of Biotin-Ahx-Ub-VS probe labelling,[1],-0.106
same,log2 ratio of Biotin-Ahx-Ub-VS probe labelling,[2],-0.201
same,log2 ratio of Biotin-Ahx-Ub-VS probe labelling,[3],-0.721
same,log2 ratio of Biotin-Ahx-Ub-VS probe labelling,[4],-1.03 (active)
